KDM5B inhibitor: Primary screen for KDM5B Histone Demethylases FDH-coupled qHTS | KDM5B demethylase, FDH-coupled NADH fluorescence (FDH is formaldehyde dehydrogenase) | Potency, µM (series often up to 57.7 µM), hits mostly inhibitors | actives 2.6% (n = 220,000); active means well fitted inhibition curve with a large enough effect; further: 0% is about no effect; nearly all actives have a fitted effect of over 70% in size
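Inhibition is measured as reduced NADH fluorescence generation from FDH coupling to formaldehyde release. Truncated KDM5BΔAP at 200 nM final acts on H3K4me3 peptide (12.5 µM in substrate mix) in pH 7.5 HEPES buffer with Tween-20, 30 min, room temperature.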
An asterisk follows results filed as active; i = inactive. This is one part of a sample in which hits are shown more often than they occur. Potency means the concentration at half of the fitted maximal effect.

SMILES	KDM5B inhibitor
O=C(Cc1ccccc1)NC1CCCc2c1[nH]c1ccccc21 (centres undefined)	i
COc1cccc([C@@H]2CN(C(=O)c3n[nH]c4c3CCCC4)C[C@H]2C(=O)O)c1	i
O=S(=O)(Cc1ccccc1F)CC1COc2ccccc2O1 (centres undefined)	i
CC(C)CCNC(=O)Cc1cccs1	i
COc1cccc(F)c1-c1nc(C)c(C(=O)Nc2ccc3c(c2)OCO3)s1	i
Cc1oc2cc(OCC(=O)NCCCOC(C)C)ccc2c(=O)c1-c1ccccc1	i
CN(CC(=O)Nc1cccc(F)c1)C(=O)c1cc2ccccc2cc1O	i
COc1ccc(-c2noc(-c3nc(Cc4ccccc4)no3)n2)cc1	32µM*
CN(C)C[C@@H]1CN(c2ccncn2)C[C@H]1NC(=O)c1ccsc1	i
CCCN(Cc1ccncc1)C(=O)c1cnc(-c2ccccn2)[nH]c1=O	10µM*
Cc1cc(C)c(NC(=O)CCCc2cccs2)c(Cl)c1	i
C=CCNc1ccccc1C(=O)NC(C(=O)O)c1c(C)n[nH]c1C (centres undefined)	28µM*
O=C(Nc1cccc(F)c1)Nc1ccc(=O)n2c1[C@@H]1C[C@@H](CN(C(=O)COc3ccccc3)C1)C2	i
CCCC(=O)Oc1ccc2c(=O)c(Oc3cc(C)cc(C)c3)coc2c1	i
COc1cc(F)ccc1-c1nc(-c2c(C)noc2C)cc2c1cc(C)n2C	i
COc1ncc(-c2cccc(COc3ccc4c(cnn4CC[S+](C)(=O)[O-])c3)c2)cn1	35µM*
Nc1cc(N)nc(SCCC(=O)Nc2cccc(Cl)c2)n1	i
CCN(CC)c1nc2ccccc2s1	i
COc1ccc(-c2onc(C)c2C(=O)N(C)Cc2cc(OC)c(OC)c(OC)c2)cc1	i
Cc1ccnc(NCCNC(=O)C2CCC(=O)N(CC3CCCCC3)C2)c1 (centres undefined)	28µM*
O=C(C1CC1)N1Cc2ccccc2NC(=O)C12CCNC2 (centres undefined)	i
Cc1cc(N2CCC(c3nccn3Cc3ccccn3)CC2)nc2ccccc12	32µM*
O=C(OCc1cc([N+](=O)[O-])cc2c1OCOC2)C12CC3CC(CC(Br)(C3)C1)C2	i
COc1ccc(-n2[nH]c3cc(=O)n(Cc4ccccc4)c(C)c3c2=O)cc1	i
CC(C)NC(=O)c1cnc2c(c1)N(C(=O)Cc1cccc(C(F)(F)F)c1)CCC2	i
SMILES	KDM5B inhibitor
Cc1cnc(C(=O)NCC(c2ccccc2)c2c[nH]c3ccccc23)cn1 (centres undefined)	i
CC(C)c1cc(C(=O)Nc2ccc(Cl)c(C(F)(F)F)c2)nn1C1CCS(=O)(=O)C1 (centres undefined)	i
CC(=O)N1CCc2nc(-c3ccccc3)nc(-c3ccc(Cl)cc3)c2C1	i
CCOc1cc2c(cc1CNC(=O)c1cc(S(N)(=O)=O)ccc1Br)OC(C)C2 (centres undefined)	i
Cc1ccc(F)cc1NCc1ccccc1C#N	i
COCC(=O)Nc1ccc(-c2c(CC(C)C)nn(-c3ccccc3)c2OC(C)=O)cc1	i
Cc1nc2ccc(Cl)cc2cc1C(=O)NCc1ccc(C(N)=O)cc1	i
CCNC(=S)NCCc1ccc(Cl)cc1	i
COCCNC[C@@H]1C=C(C)[C@H](Cc2nnc(-c3ccc(N(C)C)cc3)o2)C[C@H]1C(C)C	28µM*
COc1cccc(CNC(=O)CCNc2cnc3cnccn23)c1	20µM*
O=C(Cc1csc(-c2ccccc2)n1)N[C@H](c1ccccn1)C1CC(O)C1 (some centres undefined)	25µM*
CCOc1ccc(-c2cc3c(=O)n(CCNC(=O)c4ccc(F)c(F)c4)ccn3n2)cc1	i
COc1ccc(C(=O)N2CCn3nc(C(O)CS(C)(=O)=O)cc3C2)cn1 (centres undefined)	i
Cc1cc(C)n(-c2ccc(C(=O)OCC(=O)NC3CCS(=O)(=O)C3)cc2)n1 (centres undefined)	i
CN(C)C[C@@H]1CN(c2ncccn2)C[C@H]1NC(=O)c1cccc(Cl)c1	28µM*
Cc1ccc(COC(=O)CSc2cnc3ccccc3n2)cc1	i
CCCNC(=O)NC(C(N)=O)C(N)=O	i
COc1ccc(CC(=O)N2CC[C@@H](CC(=O)O)[C@@H](CCN3CCOCC3)C2)cc1	i
COC(=O)c1ccc(OCCOc2ccc(F)cc2)c(OC)c1	i
CC(=O)Oc1ccc(-c2nc(-c3cccc(Br)c3)no2)cc1	i
C#CCNC(=O)c1nc(-c2ccc([S+](C)(=O)[O-])cc2)c2ccccn12	i
Cn1ccnc1C(=O)NCC1Cn2cccc2C(=O)N1Cc1ccccc1 (centres undefined)	i
CN1CCc2nc(NC(=O)CCn3c(=O)oc4ccccc43)sc2C1	i
COc1cc(C(=O)NCc2coc(-c3cccs3)n2)cc(OC)c1C	i
O=C(OCc1cccc([N+](=O)[O-])c1)C12CC3CC(CC(O)(C3)C1)C2	i
O=C(O)c1cccn1-c1ccccc1	i

High-throughput results deposited in PubChem by National Center for Advancing Translational Sciences (NCATS).
